In PubChem BioAssay AID624116 (National Center for Advancing Translational Sciences (NCATS), 2012):
Records with an inconclusive call do not appear. Values without a mark were called inactive. Calls of active or inactive are those of the source. Calls come from the whole dose curve; as a rule, active = well fitted activation curve with a large enough effect; inconclusive = small, poorly fitted or top-dose-only effect; inactive = no such curve, though single readings can be large or run the other way.

Assay: qHTS Assay for Rab9 Promoter Activators: Hit Validation Using Renilla Luciferase Read-Out for Rab9; for activation, negative = inhibition: % of control where 0% means no effect
Conditions: Huh7 Rab9 promoter Renilla luciferase reporter, 24 h; series mostly up to 76.9 µM; activation, negative = inhibition: at the top concentration
Outline: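 Huh7 cells stably carrying promoter-luciferase reporter, exposed to compound for 24 h at 37 deg C. Luminescence read 10 min after adding luciferase detection reagent at room temperature.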
Potency is the fitted concentration of half-maximal effect.

In order of falling “activation, negative = inhibition” value:
1. Cc1ccc(NC(=O)c2c(O)c3ccccc3n(C)c2=O)nc1  9%
2. COc1cccc(CNC(=O)CN(c2cc(C)cc(C)c2)S(=O)(=O)c2c(C)noc2C)c1  6.58%
3. CC1CN(C(=O)c2ccncc2)CC(C)O1 (centres undefined)  5.39%
4. Cc1cccc(C)c1NC(=O)Nc1cccs1  2.79%
5. CC(Sc1nnc(C(F)(F)F)n1C)C(=O)Nc1ccc(S(N)(=O)=O)cc1 (centres undefined)  -0.0442%
6. CCOC(=O)CSc1nc2cc(C)ccc2cc1C#N  -0.328%
7. CCOC(=O)c1ccc(NC(=O)Oc2cc(C)c(Cl)cc2C(C)C)cc1  -0.506%
8. CC1CC(C)CN(CC(=O)N2CCOCC2)C1 (centres undefined)  -3.11%
9. COCCNC(=O)C1CCC(CNS(=O)(=O)c2ccc(F)cc2)CC1 (centres undefined)  -3.79%
10. Cc1cc(C)c2c(N)c(C(=O)Nc3ccc([N+](=O)[O-])cc3)sc2n1  -4.2%
11. O=C(CCCn1c(=O)oc2ccccc21)N1CCN(c2ccccn2)CC1  -4.46%
12. CN(C)/C=N/c1c(C#N)cnn1-c1nc2ccccc2s1  -4.94%
13. O=CN1CCN(C(=O)c2ccccc2Cl)CC1  -5.76%
14. Cc1ccc(CNC(=O)Nc2ccc(C)cc2)cc1  -8.38%
15. Cc1ccc(N=Cc2sc(O)c3ccccc23)c(C)c1  -9.75%
16. CCCCn1c(Nc2ccc(OC)cc2)nc2ccccc21  -15.8%
17. O=C(CSc1nnc(-c2csc3c2CCCC3)o1)Nc1ccccc1  -63.3%

For COc1ccccc1N(C(=O)c1snc(C(N)=O)c1N)C(C(=O)NC1CCCCC1)c1cccc(OC)c1OC (centres undefined), the Potency was 26 µM (active).
With N#C/C(=C\c1ccc[nH]1)C(=O)Nc1ccccc1Cl the Potency was 23.2 µM (active).
